Screening results: PubChem BioAssay, several laboratories
PfM18AAP inh: blocks P. falciparum M18 aspartyl aminopeptidase | recombinant PfM18AAP, H-Glu-NHMec fluorogenic cleavage | inhibition, % at 7.35 µM | 1.2% of 290,000 active | AID 1822;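 active = inhibition above the campaign mean inhibition over all tested compounds plus 3 SD, cut at about 28% in these data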;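 note: 0% = plate median of test compound wells and 100% = 2 mM ZnCl2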
SMARCA2 activ: activators of SMARCA2 function; MG213 cells, MMTV-luciferase reporter, dexamethasone, overnight; activation, % at 9.1 µM; 1% of 370,000 active; in the data active = activation above about 7.8%;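 note: 0% = vehicle wells and 100% = reference activator wells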
GASC-1 inh: inhibitors of human GASC-1 (JMJD2C) demethylase | Q9H3R0 | GST-JMJD2C(1-420) H3K9me3 demethylation, DELFIA europium | inhibition, % at 2.35 µM | 0.069% of 330,000 active;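 active = more than half of a compound's replicate wells show inhibition beyond 50%, single wells judged on their own value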;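 note: signal counts dimethyl H3K9 product captured on neutravidin plate; 0% = median of DMSO wells and 100% = 0.3 times that DMSO median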
Target sequence (Q9H3R0 1-420 limits assumed): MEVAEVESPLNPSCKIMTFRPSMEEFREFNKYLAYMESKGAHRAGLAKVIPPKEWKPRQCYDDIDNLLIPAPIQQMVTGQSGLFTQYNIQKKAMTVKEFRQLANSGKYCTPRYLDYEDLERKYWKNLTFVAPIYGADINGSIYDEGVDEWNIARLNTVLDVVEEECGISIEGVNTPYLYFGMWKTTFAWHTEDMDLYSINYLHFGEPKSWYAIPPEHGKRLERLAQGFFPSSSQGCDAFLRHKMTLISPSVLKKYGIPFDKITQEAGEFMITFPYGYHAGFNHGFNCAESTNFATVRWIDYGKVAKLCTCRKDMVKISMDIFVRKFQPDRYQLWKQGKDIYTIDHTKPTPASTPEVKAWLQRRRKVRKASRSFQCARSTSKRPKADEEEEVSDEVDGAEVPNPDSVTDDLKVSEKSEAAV
Granule exo inh: blocks lytic granule exocytosis | TALL-104 LAMP-1 surface exposure, flow cytometry; cells stimulated with thapsigargin and PMA | inhibition, % at 10 µM | 0.66% of 360,000 active;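 active = inhibition above about 55%, limit read from the data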
ALR inh: blocks human ALR sulfhydryl oxidase activity. P55789. purified ALR, DTT oxidation, H2O2 HRP-luminol luminescence. inhibition, % (test concentration not listed). 3.8% of 290,000 active. AID 485317;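 active = mean replicate inhibition above about 79%, with every replicate also reaching it, limit read from the data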
Target sequence (P55789 whole entry, looked up): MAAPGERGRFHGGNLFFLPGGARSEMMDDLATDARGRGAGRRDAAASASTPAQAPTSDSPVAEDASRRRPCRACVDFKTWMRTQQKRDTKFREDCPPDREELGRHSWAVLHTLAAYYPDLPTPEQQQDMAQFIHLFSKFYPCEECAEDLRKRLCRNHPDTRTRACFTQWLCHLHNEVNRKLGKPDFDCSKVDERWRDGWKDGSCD
MIN6 prolif: inducers of beta-cell replication in MIN6 cells | MIN6 cells proliferation, ATPlite luminescence, 48 h; cells starved in 0.2% serum; 100% = growth in 10% serum | proliferation, % at 10 µM | 0.29% of 330,000 active | AID 2380;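 active = compounds whose signal lies at least 3.5 SD above the mean of all wells on their plate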;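 note: 0% = DMSO-treated cells in low-serum medium and 100% = 10% serum control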
SMARCA2 act conf: SMARCA2 activation, confirmation screen | shares compounds with SMARCA2 activ | 30% of 3,500 active | MG213 cells, MMTV-luciferase with dexamethasone, luminescence, overnight; MG213 cells expressing E1A, Rb sequestered; DMSO wells 0%, reference activator 100% | activation, % at 9.1 µM;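 active = activation above its plate's cutoff, the mean activation of tested wells plus 3 SD, cut at about 7.9% in these data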
GAL4-VP16 Luc: GAL4-VP16 reporter activation counter-screen; shares compounds with SMARCA2 activ; HEK293 GAL4-VP16 pG5luc reporter, luciferase luminescence; scaled: DMSO wells 0%, SAHA wells 100%; activation, % at 9.1 µM; 41% of 3,500 active;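 active = activation above the solvent-only control well mean plus 3 SD, averaged across control plates, cut at about 5.2% in these data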
* marks the source's active call; other numbers are inactive results; ? = inconclusive; . = no result shown. The list is not random: actives were taken first. Their share in the collection is about 5.4%.

SMILES	PfM18AAP inh	SMARCA2 activ	GASC-1 inh	Granule exo inh	ALR inh	MIN6 prolif	SMARCA2 act conf	GAL4-VP16 Luc
COc1ccc(/C=C2\SC(=O)N(CC(=O)Nc3ccc(O)cc3)C2=O)cc1OC	0	-5	3	-20	0	-4	.	.
CC1(C)OC(=O)C2=C(C[C@@H](C3CCCCC3)O[C@@H]2c2ccc(F)cc2)O1	.	-2	.	-5	.	.	.	.
COc1ccc(-c2noc(C3CCCN(C(=O)Nc4cccc(C)c4)C3)n2)cc1 (stereo unspecified)	.	-5	.	.	.	.	.	.
COc1ccc(S(=O)(=O)NCc2cccnc2)cc1C(=O)N1CCCCC1	0	9.8*	9	6	.	4	-1	1
O=C(c1cc(Cl)ccc1Cl)N1CCOCC1	1	11*	9	-4	-20	-2	8.2*	1
CC(C)C(Cl)=NOC(=O)Nc1ccc(F)cc1	.	43*	.	36	.	.	-15	2
OCC1OC(n2cnc3c(/C=C(\O)c4ccccc4)ncnc32)C(O)C1O (stereo unspecified)	.	8.9*	.	-4	.	.	-2	3
O=C(c1cc(-c2ccc(Br)cc2)on1)N1CCCCCC1	3	9.4*	3	-14	-1	0	4	5.7*
CCOC(=O)c1ccc(N2CSC3=C(C#N)C(c4ccc(OC)cc4OC)CC(=O)N3C2)cc1 (stereo unspecified)	21	1	5	3	0	-4	.	.
O=C(/C=C/c1ccccc1[N+](=O)[O-])Oc1ccccc1	1	.	2	.	4	0	.	.
Cc1csc(NC(=O)c2ccc[nH]c2=O)n1	4	9.1*	0	6	-12	-1	13*	9.8*
CC(CN1CCCCC1)NC(=O)c1scnc1-c1ccccc1 (stereo unspecified)	.	-4	.	7	.	.	.	.
CCN(C(=O)CN1CCN(c2nc(-c3ccccc3)cs2)CC1)c1ccccc1C	.	-6	.	.	.	.	.	.
CN(CCc1ccccc1)C(=O)c1cc2ccccn2n1	.	8.2*	.	.	.	.	5	6.0*
CCc1ccc(NC(=O)/C(C#N)=C/c2ccncc2)cc1	9	0	-1	-12	?	0	.	.
COc1ccc(NC(=O)C(c2ccccc2F)n2c(=O)c(-c3cc4ccccc4[nH]3)nc3ccccc32)cc1 (stereo unspecified)	.	-1	.	3	.	.	.	.
CCNC(=O)N(C)[C@H]1C[C@H]2c3[nH]c4c(-c5ccc6c(c5)OCO6)cccc4c3CCN2C(=O)[C@H]1[C@H](C)O	.	-5	.	.	.	.	.	.
CCN(C[C@H]1[C@@H](c2ccc(C3=CCCC3)cc2)[C@H](CO)N1C(=O)c1cccnc1)S(=O)(=O)c1ccccc1[N+](=O)[O-]	.	-2	.	.	.	.	.	.
Cc1ccc(S(=O)(=O)O/N=C2\CCCc3ccccc32)cc1	-3	1	-2	1	-54	-2	.	.
COc1ccccc1CNCc1cc(Br)ccc1OC	1	-4	7	-3	-1	-2	.	.
CCC(=O)Nc1cccc(NC(=S)NC(=O)c2cc3ccccc3o2)c1	3	12*	1	2	-5	-1	-2	15*
COc1cccc(CNS(=O)(=O)c2cc3c(cc2Br)CC(C)N3C(C)=O)c1 (stereo unspecified)	.	2	.	.	.	.	.	.
COc1ccc(OC)c(NC(=O)c2c(NC(=O)c3ccco3)sc3c2CCC3)c1	-1	.	-18	.	.	-4	.	.
C=CCn1cnc2c(c1=O)c1nc3ccccc3nc1n2/N=C/c1cccc(OC)c1OC	.	8.2*	.	-6	-3	-2	-4	4
Cc1ccc(CNc2ncnc3c2cnn3-c2ccccc2)cc1	-2	0	7	4	-7	-2	.	.
SMILES	PfM18AAP inh	SMARCA2 activ	GASC-1 inh	Granule exo inh	ALR inh	MIN6 prolif	SMARCA2 act conf	GAL4-VP16 Luc
CCCOc1cccc(/C=N/NC(=O)c2csc(C)c2C)c1	-3	13*	-4	-3	-3	-3	2	2
COc1ccc(C2C(C#N)=C(N)N(c3cccnc3)C3=C2C(=O)CC(C)(C)C3)cc1OC (stereo unspecified)	14	9.2*	3	2	47	-2	1	2
Cc1cc(NCCN2CCOCC2)c2ccc3ccccc3c2n1	-2	11*	-2	2	-21	1	21*	3
N#CC(C#N)=C1SC(=Nc2ccccc2)C(=Nc2ccccc2)N1c1ccccc1	.	14*	.	34	.	.	-3	4
CCOC(=O)[C@]12CCCC=C1N(Cc1ccc(OC)cc1)C(=O)[C@@H]2CC(=O)NCc1ccccc1	.	-2	.	.	.	.	.	.
Cn1c(C(=O)Nc2ccccc2)cc2sccc21	5	9.2*	-1	-1	7	-3	8.7*	7.2*
Cc1nc2cc(NC(=O)N3c4ccccc4CC3C)ccc2o1 (stereo unspecified)	10	9.6*	3	-6	37	-3	14*	13*
O=C(NN=Cc1ccc2c(c1)OCO2)c1ccccc1	.	11*	.	-11	.	.	8.7*	8.4*
CCC(=O)Nc1cc(C(=O)OCC(=O)c2ccc(Cl)cc2Cl)ccc1C	-3	-2	4	-2	-1	0	.	.
COc1ccc(N2C(=O)NC(NC(=O)C(C)(C)C)(C(F)(F)F)C2=O)cc1 (stereo unspecified)	-5	-4	0	0	-6	-3	.	.
CCCCNc1cccc2c1S(=O)(=O)N[C@@H](Cc1ccccc1)CO2	.	-2	.	.	.	.	.	.
N#C/C(=N/Nc1ccccc1F)C(=N)N1CCOCC1	2	9.4*	13	0	12	0	11*	3
S=c1[nH]nc(C2COc3ccccc3O2)o1 (stereo unspecified)	8	0	-4	2	19	4	.	.
O=S1(=O)c2cc(Cl)ccc2N2CCC[C@@H]2CN1Cc1ccc(Cl)c(Cl)c1	.	-6	.	.	.	.	.	.
COC(=O)[C@]12C[C@H](CC(=O)NCc3cccc(C(F)(F)F)c3)C(=O)N(Cc3ccco3)C1=C[C@H](C(C)(C)C)O[C@@H]2C	.	-3	.	.	.	.	.	.
CC(C)c1cc(Nc2cccc(O)c2)cc(C(C)C)c1O	8	.	-3	.	-4	-6	.	.
O=C(CCN1C(=O)/C(=C\c2ccccc2)SC1=S)NNC(=O)c1ccncc1	3	9.7*	?	4	-3	2	-5	0
O=C(CCc1ccccc1)N[C@H]1[C@H](OCc2ccccc2)CCC[C@@]12C(=O)N(Cc1ccccc1)c1ccccc12	.	-3	.	.	.	.	.	.
O=C1NC[C@@H](CCCCN2C[C@H](Cc3ccccc3)N(CC3CCCCC3)C(=O)C2=O)N(CCc2ccccc2)C1=O	.	-2	.	0	.	.	.	.
CCCCN1CC[C@@H](C)Oc2cc(Br)ccc2S1(=O)=O	.	-3	.	.	.	.	.	.
O=C1CC(Sc2ccc(Cl)cc2)C(=O)N1c1ccc2c(c1)OCCO2 (stereo unspecified)	-13	8.4*	3	7	-16	-4	-3	0
